Results published in PubChem BioAssay (NCI).
The panel holds about 79,000 compounds, 15% with a hit somewhere; the sample as a whole holds those more often. Values without a mark were called inactive. Activity calls are given as the source filed them. No stated cut-off is given here; in the data, active means growth inhibition above about 70%; inactive means the rest.

Test: NCI Yeast Anticancer Drug Screen. Data for the cln2 rad14 strain (AID 165);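 further: 0% = growth equal to vehicle treated cultures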
Conditions: S. cerevisiae cln2 rad14 strain, at 5.0 µM (retest, dose inferred, filed as 0.5), hits give high values
In short: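 Yeast carrying cln2 and rad14 alterations (cell cycle control and DNA damage repair) were exposed to compounds. Growth inhibition was measured against vehicle-treated controls.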

SMILES | growth inhibition
O=C(/C=C/c1cccc(Cl)c1)c1ccccc1 | 5%
COc1cccc(N2C(=O)C3CC(CC(C)(C)C)c4c([nH]c5ccccc45)C3C2=O)c1 (stereo not given) | -4%
O=C1c2ccccc2NC(=O)C2C1C(c1ccccc1)CC2(O)c1ccccc1 (stereo not given) | -14%
CCOC(=O)C1SC(=Nc2ccc(Cl)cc2)N=C1C (stereo not given) | 11%
COC(=O)c1nc(=S)[nH]c(C(=O)OC)c1C(=O)c1ccccn1 | 2%
Cn1c2c(c3ccccc31)CCN1C[C@@H]3CCCC[C@H]3C[C@@H]21 | 6%
CCCCCCCCCCCC1=NCCN1CCNCCCC | 9%
CN=C(N)N/N=C(\C)c1ccc2c(c1)Cc1cc(/C(C)=N/NC(N)=NC)ccc1-2 | 50%
O=C(Nc1ccccc1)OCCc1ccc(Br)cc1 | 1%
CN(C)CC/C(=N\Nc1ccc(Cl)cc1)c1ccccc1 | 96% (active)
O=C1Nc2ccccc2/C1=N\N=c1/scc(-c2ccccc2)n1-c1ccccc1 | 10%
CC(C)(C)C(=O)CC(=O)C(F)(F)C(F)(F)C(F)(F)F.CC(C)(C)C(=O)CC(=O)C(F)(F)C(F)(F)C(F)(F)F.CC(C)(C)C(=O)CC(=O)C(F)(F)C(F)(F)C(F)(F)F.[Fe] | 13%
COc1cc(N=Nc2cccc(S(N)(=O)=O)c2)c2ccccc2c1N | 34%
O=C(/C=C/C(=O)OCCCl)OCCCl | 4%
CCc1ccccc1NC(=O)C1=C(C)NC(C)=C(C(=O)Nc2c(CC)cccc2CC)C1c1ccc2c(c1)OCO2 (stereo not given) | 15%
Oc1c(Cl)cc(Cl)c2cccnc12 | 27%
COc1ccc2c(c1)[n+]([O-])c(-c1ccccc1)c(N)[n+]2[O-] | 67%
O=c1cccccc1[O-].O=c1cccccc1[O-].O=c1cccccc1[O-].[Sm+3] | 17%
CCCCCCCCCCCCCCCCNc1ccn(C2CC(OP(=O)(O)OCC3OC(n4cc(CC)c(=O)[nH]c4=O)CC3O)C(CO)O2)c(=O)n1 (stereo not given) | 7%
Nc1ccccc1OCC(O)CN1CCN(Cc2ccccc2)CC1 (stereo not given) | -4%

SMILES | growth inhibition
O=S(=O)(O)c1ccc(O)c2cc(Nc3ccccc3)ccc12 | 2%
CCOC(=O)/C(=C\c1ccc(-c2ccccc2)cc1)C(C)=O | 1%
O=C(C(Oc1ccc(Cl)cc1)Oc1ccc(Cl)cc1)N(O)c1ccccc1OCc1ccccc1 | -13%
CN(C)CC1CCC/C(=C\c2ccc(Cl)cc2)C1=O (stereo not given) | -25%
COc1ccc(/C=N/Nc2ccccc2)cc1 | -9%
O=C1c2ccccc2-c2ccccc2C(=O)C1(Br)Br | -8%
CC(=O)Nc1ccc(C(=O)n2[nH]c(C)c(/C=C3\C(=O)C=Cc4ccccc43)c2=O)cc1 | -10%
CC1OC2CC(=O)OC2C2=C1C(=O)c1c(O)cccc1C2=O (stereo not given) | 99% (active)
CCOC(=O)C(CCSC)C(=O)OCC | 1%
C[CH2][Sn]([CH2]C)([O]C(=O)c1cccc(OC)c1)[O][Sn]([CH2]C)([CH2]C)[O]C(=O)c1cccc(OC)c1 | 30%
O=C(Nc1ccccc1)Oc1c(Cl)c(Cl)c(Cl)c(Cl)c1Cl | 3%
CCN(CC)CCNc1ccc2nnn3c4ccc([N+](=O)[O-])cc4c(=O)c1c23 | 24%
CCCCCCN(CCCCCC)CCC(=O)c1ccc2cc(Br)c3ccccc3c2c1 | 8%
COC(=O)/C=C1/Nc2ccc(Cl)cc2C(=O)NC1=O | 23%
CN(C)COC(=S)SCN(C)C | 93% (active)
Clc1ccc(-c2noc(CN3CCCCC3)n2)cc1 | -7%
CCCCCCCCCCCCCC(=O)OCC(O)CO (stereo not given) | 7%
CCC[CH2][Sn]([CH2]CCC)([O]C(=O)c1cccc(F)c1)[O]C(=O)c1cccc(F)c1 | 10%
CCCCCCCCCCCCCCCCC1CCc2ccccc21 (stereo not given) | 23%
CCOC(=O)NCCCc1ccc2oc3ccccc3c2c1 | 1%

Same assay, conditions: S. cerevisiae cln2 rad14 strain, at 50.0 µM (retest, dose inferred, filed as 5.0), hits give high values

SMILES | growth inhibition
O=C(/C=C/c1cccc(Cl)c1)c1ccccc1 | 52%
COc1cccc(N2C(=O)C3CC(CC(C)(C)C)c4c([nH]c5ccccc45)C3C2=O)c1 (stereo not given) | 33%
O=C1c2ccccc2NC(=O)C2C1C(c1ccccc1)CC2(O)c1ccccc1 (stereo not given) | 51%
CCOC(=O)C1SC(=Nc2ccc(Cl)cc2)N=C1C (stereo not given) | 66%
COC(=O)c1nc(=S)[nH]c(C(=O)OC)c1C(=O)c1ccccn1 | 84% (active)
Cn1c2c(c3ccccc31)CCN1C[C@@H]3CCCC[C@H]3C[C@@H]21 | -6%
CCCCCCCCCCCC1=NCCN1CCNCCCC | 66%
CN=C(N)N/N=C(\C)c1ccc2c(c1)Cc1cc(/C(C)=N/NC(N)=NC)ccc1-2 | 95% (active)
O=C(Nc1ccccc1)OCCc1ccc(Br)cc1 | -2%
CN(C)CC/C(=N\Nc1ccc(Cl)cc1)c1ccccc1 | 99% (active)
O=C1Nc2ccccc2/C1=N\N=c1/scc(-c2ccccc2)n1-c1ccccc1 | 90% (active)
CC(C)(C)C(=O)CC(=O)C(F)(F)C(F)(F)C(F)(F)F.CC(C)(C)C(=O)CC(=O)C(F)(F)C(F)(F)C(F)(F)F.CC(C)(C)C(=O)CC(=O)C(F)(F)C(F)(F)C(F)(F)F.[Fe] | 91% (active)
COc1cc(N=Nc2cccc(S(N)(=O)=O)c2)c2ccccc2c1N | 98% (active)
O=C(/C=C/C(=O)OCCCl)OCCCl | 27%
CCc1ccccc1NC(=O)C1=C(C)NC(C)=C(C(=O)Nc2c(CC)cccc2CC)C1c1ccc2c(c1)OCO2 (stereo not given) | 15%
Oc1c(Cl)cc(Cl)c2cccnc12 | 98% (active)
COc1ccc2c(c1)[n+]([O-])c(-c1ccccc1)c(N)[n+]2[O-] | 98% (active)
O=c1cccccc1[O-].O=c1cccccc1[O-].O=c1cccccc1[O-].[Sm+3] | 17%
CCCCCCCCCCCCCCCCNc1ccn(C2CC(OP(=O)(O)OCC3OC(n4cc(CC)c(=O)[nH]c4=O)CC3O)C(CO)O2)c(=O)n1 (stereo not given) | 64%
Nc1ccccc1OCC(O)CN1CCN(Cc2ccccc2)CC1 (stereo not given) | 17%

SMILES | growth inhibition
O=S(=O)(O)c1ccc(O)c2cc(Nc3ccccc3)ccc12 | -37%
CCOC(=O)/C(=C\c1ccc(-c2ccccc2)cc1)C(C)=O | 85% (active)
O=C(C(Oc1ccc(Cl)cc1)Oc1ccc(Cl)cc1)N(O)c1ccccc1OCc1ccccc1 | 49%
CN(C)CC1CCC/C(=C\c2ccc(Cl)cc2)C1=O (stereo not given) | 99% (active)
COc1ccc(/C=N/Nc2ccccc2)cc1 | 93% (active)
O=C1c2ccccc2-c2ccccc2C(=O)C1(Br)Br | -4%
CC(=O)Nc1ccc(C(=O)n2[nH]c(C)c(/C=C3\C(=O)C=Cc4ccccc43)c2=O)cc1 | 99% (active)
CC1OC2CC(=O)OC2C2=C1C(=O)c1c(O)cccc1C2=O (stereo not given) | 99% (active)
CCOC(=O)C(CCSC)C(=O)OCC | -1%
C[CH2][Sn]([CH2]C)([O]C(=O)c1cccc(OC)c1)[O][Sn]([CH2]C)([CH2]C)[O]C(=O)c1cccc(OC)c1 | 58%
O=C(Nc1ccccc1)Oc1c(Cl)c(Cl)c(Cl)c(Cl)c1Cl | 99% (active)
CCN(CC)CCNc1ccc2nnn3c4ccc([N+](=O)[O-])cc4c(=O)c1c23 | 27%
CCCCCCN(CCCCCC)CCC(=O)c1ccc2cc(Br)c3ccccc3c2c1 | 87% (active)
COC(=O)/C=C1/Nc2ccc(Cl)cc2C(=O)NC1=O | 42%
CN(C)COC(=S)SCN(C)C | 99% (active)
Clc1ccc(-c2noc(CN3CCCCC3)n2)cc1 | 21%
CCCCCCCCCCCCCC(=O)OCC(O)CO (stereo not given) | 10%
CCC[CH2][Sn]([CH2]CCC)([O]C(=O)c1cccc(F)c1)[O]C(=O)c1cccc(F)c1 | 10%
CCCCCCCCCCCCCCCCC1CCc2ccccc21 (stereo not given) | 28%
CCOC(=O)NCCCc1ccc2oc3ccccc3c2c1 | 95% (active)
